Measurements reported in PubChem BioAssay (NCI).
The panel holds about 79,000 compounds, 15% with a hit somewhere; the sample as a whole holds those more often. The source made the active and inactive calls. Rule as the data show it: active = growth inhibition above about 70%; inactive = the rest.

Test: NCI Yeast Anticancer Drug Screen. Data for the cln2 rad14 strain (AID 165);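 also: 0% = growth equal to vehicle treated cultures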
Conditions: S. cerevisiae cln2 rad14 strain, at 5.0 µM (retest, dose inferred, filed as 0.5), active compounds read high
How it was run: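 Yeast strain cln2 rad14, bearing defects in cell cycle control and DNA repair, serves as the test system; values reflect growth inhibition compared with vehicle.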

Compound	growth inhibition
Cc1cc2c(Br)cc(Br)c(O)c2nc1C(=O)c1ccccc1	33% (inactive)
N=C1c2ccccc2-c2ccccc21	12% (inactive)
COc1ccc(-c2cn(-c3ccccc3)c3ncnc(N)c23)cc1	1% (inactive)
Nc1ccc(N=Nc2ccccc2)c2ccccc12	0% (inactive)
CS(=O)(=O)C(=Cc1ccccc1Cl)S(C)(=O)=O	2% (inactive)
O=C1c2ccccc2C(=O)c2sc(Nc3cc(Cl)ccc3Cl)nc21	52% (inactive)
COC1=CC(=O)c2c(O)c3c(c(O)c2C1=O)C=C(C)OC3O (stereo not drawn)	7% (inactive)
NC(=S)N/N=C1\NC(=O)/C(=C/c2ccc3c(c2)OCO3)S1	16% (inactive)
CCN(CC)P(=S)(c1ccccc1CCP(=S)(c1ccccc1)c1ccccc1)N(CC)CC	-1% (inactive)
CCC(=O)Oc1c(Cl)cc(Cl)c(Cl)c1Cl	-3% (inactive)
CCOC(=O)C(C)(C)C	0% (inactive)
COC1=CC(=O)c2ncccc2C1=O	-3% (inactive)
O=C1CCSC(=S)N1c1ccccc1C(F)(F)F	7% (inactive)
O=C1c2cccc(NCCNCCO)c2C(=O)c2cccc(NCCNCCO)c21	24% (inactive)
CCOc1cc2c(cc1O)CC[C@@H]1[C@@H]2CC[C@]2(C)[C@@H](O)CC[C@@H]12	12% (inactive)
S=C(N/N=C/c1ccccn1)N1CC2CCC(CC2)C1	97% (active)
COc1ccc(Nc2nc3ccccc3s2)cc1	-7% (inactive)
O=C(OCC1OC(OCC(OC(=O)c2ccccc2)C(OC(=O)c2ccccc2)C(OC(=O)c2ccccc2)c2cnn(-c3ccccc3)n2)C(OC(=O)c2ccccc2)C(OC(=O)c2ccccc2)C1OC(=O)c1ccccc1)c1ccccc1 (stereo not drawn)	6% (inactive)
O=C(CBr)Nc1ccc(Cc2ccc(NC(=O)CBr)cc2)cc1	24% (inactive)
CCOC(=O)Sc1nc2ccccc2[nH]1	3% (inactive)

Compound	growth inhibition
C=C1OC(=O)C(=O)N1CC(=O)O	-54% (inactive)
Nc1ncnc2c1ncn2C1OCC(O)C1O (stereo not drawn)	29% (inactive)
CCOC(=O)C(Cc1cc(I)c(Oc2ccc(OC)cc2)c(I)c1)NC(C)=O (stereo not drawn)	23% (inactive)
BrCc1ccc([Si](c2ccccc2)(c2ccccc2)c2ccc(CBr)cc2)cc1	-1% (inactive)
O=C1OC(C2OC(=O)C(=O)C2C(=O)c2ccc(Cl)cc2)C(C(=O)c2ccc(Cl)cc2)C1=O (stereo not drawn)	-4% (inactive)
Cc1ccc2c(c1)NC(=O)C(N=[N+]=[N-])(c1ccccc1)C2=O (stereo not drawn)	10% (inactive)
NC(=O)C1CCCN1C(=O)C1CCCN(Cc2cc(CN3CCCC(C(=O)N4CCCC4C(N)=O)C3)cc(CN3CCCC(C(=O)N4CCCC4C(N)=O)C3)c2)C1 (stereo not drawn)	-2% (inactive)
CCCCN(CCCC)CC(O)Cc1cc2ccccc2c2ccccc12 (stereo not drawn)	-7% (inactive)
CN(/N=C\c1cccc([N+](=O)[O-])c1)C(c1cccc([N+](=O)[O-])c1)N(C)/N=C/c1cccc([N+](=O)[O-])c1 (stereo not drawn)	0% (inactive)
O=C(CCl)NC(=O)N(/N=C/c1ccco1)c1ccccc1	1% (inactive)
CC1CCN(CCCOC(=O)c2ccccc2)CC1	25% (inactive)
COC(=O)C1=C(C(=O)OC)C2C(C)=CC(C)=CN2C(C(=O)OC)=C1C(=O)OC (stereo not drawn)	-2% (inactive)
CO/N=C/c1ccc([N+](=O)[O-])s1	-63% (inactive)
N/C(=N\N=C/c1ccc(O)c(O)c1O)NO	-2% (inactive)
CC1=C[P+](c2ccccc2)(c2ccccc2)C=C(c2ccccc2)O1	42% (inactive)
CC(C)SC(=S)Nc1ccc(Cl)c([N+](=O)[O-])c1	2% (inactive)
Nc1ccc2oc(=O)c3ccccc3c2c1	8% (inactive)
CCCCCSc1nc2ncnc(N)c2[nH]1	4% (inactive)
CC(C)Cn1cnc2c(SCc3cccc(F)c3)nc(N)nc21	-5% (inactive)

Same assay, conditions: S. cerevisiae cln2 rad14 strain, at 50.0 µM (retest, dose inferred, filed as 5.0), active compounds read high

Compound	growth inhibition
Cc1cc2c(Br)cc(Br)c(O)c2nc1C(=O)c1ccccc1	80% (active)
N=C1c2ccccc2-c2ccccc21	3% (inactive)
COc1ccc(-c2cn(-c3ccccc3)c3ncnc(N)c23)cc1	0% (inactive)
Nc1ccc(N=Nc2ccccc2)c2ccccc12	97% (active)
CS(=O)(=O)C(=Cc1ccccc1Cl)S(C)(=O)=O	13% (inactive)
O=C1c2ccccc2C(=O)c2sc(Nc3cc(Cl)ccc3Cl)nc21	97% (active)
COC1=CC(=O)c2c(O)c3c(c(O)c2C1=O)C=C(C)OC3O (stereo not drawn)	20% (inactive)
NC(=S)N/N=C1\NC(=O)/C(=C/c2ccc3c(c2)OCO3)S1	11% (inactive)
CCN(CC)P(=S)(c1ccccc1CCP(=S)(c1ccccc1)c1ccccc1)N(CC)CC	11% (inactive)
CCC(=O)Oc1c(Cl)cc(Cl)c(Cl)c1Cl	30% (inactive)
CCOC(=O)C(C)(C)C	11% (inactive)
COC1=CC(=O)c2ncccc2C1=O	93% (active)
O=C1CCSC(=S)N1c1ccccc1C(F)(F)F	98% (active)
O=C1c2cccc(NCCNCCO)c2C(=O)c2cccc(NCCNCCO)c21	32% (inactive)
CCOc1cc2c(cc1O)CC[C@@H]1[C@@H]2CC[C@]2(C)[C@@H](O)CC[C@@H]12	30% (inactive)
S=C(N/N=C/c1ccccn1)N1CC2CCC(CC2)C1	100% (active)
COc1ccc(Nc2nc3ccccc3s2)cc1	-14% (inactive)
O=C(OCC1OC(OCC(OC(=O)c2ccccc2)C(OC(=O)c2ccccc2)C(OC(=O)c2ccccc2)c2cnn(-c3ccccc3)n2)C(OC(=O)c2ccccc2)C(OC(=O)c2ccccc2)C1OC(=O)c1ccccc1)c1ccccc1 (stereo not drawn)	7% (inactive)
O=C(CBr)Nc1ccc(Cc2ccc(NC(=O)CBr)cc2)cc1	-2% (inactive)
CCOC(=O)Sc1nc2ccccc2[nH]1	1% (inactive)

Compound	growth inhibition
C=C1OC(=O)C(=O)N1CC(=O)O	-69% (inactive)
Nc1ncnc2c1ncn2C1OCC(O)C1O (stereo not drawn)	58% (inactive)
CCOC(=O)C(Cc1cc(I)c(Oc2ccc(OC)cc2)c(I)c1)NC(C)=O (stereo not drawn)	95% (active)
BrCc1ccc([Si](c2ccccc2)(c2ccccc2)c2ccc(CBr)cc2)cc1	-25% (inactive)
O=C1OC(C2OC(=O)C(=O)C2C(=O)c2ccc(Cl)cc2)C(C(=O)c2ccc(Cl)cc2)C1=O (stereo not drawn)	31% (inactive)
Cc1ccc2c(c1)NC(=O)C(N=[N+]=[N-])(c1ccccc1)C2=O (stereo not drawn)	71% (active)
NC(=O)C1CCCN1C(=O)C1CCCN(Cc2cc(CN3CCCC(C(=O)N4CCCC4C(N)=O)C3)cc(CN3CCCC(C(=O)N4CCCC4C(N)=O)C3)c2)C1 (stereo not drawn)	3% (inactive)
CCCCN(CCCC)CC(O)Cc1cc2ccccc2c2ccccc12 (stereo not drawn)	42% (inactive)
CN(/N=C\c1cccc([N+](=O)[O-])c1)C(c1cccc([N+](=O)[O-])c1)N(C)/N=C/c1cccc([N+](=O)[O-])c1 (stereo not drawn)	17% (inactive)
O=C(CCl)NC(=O)N(/N=C/c1ccco1)c1ccccc1	24% (inactive)
CC1CCN(CCCOC(=O)c2ccccc2)CC1	54% (inactive)
COC(=O)C1=C(C(=O)OC)C2C(C)=CC(C)=CN2C(C(=O)OC)=C1C(=O)OC (stereo not drawn)	-5% (inactive)
CO/N=C/c1ccc([N+](=O)[O-])s1	48% (inactive)
N/C(=N\N=C/c1ccc(O)c(O)c1O)NO	-6% (inactive)
CC1=C[P+](c2ccccc2)(c2ccccc2)C=C(c2ccccc2)O1	89% (active)
CC(C)SC(=S)Nc1ccc(Cl)c([N+](=O)[O-])c1	99% (active)
Nc1ccc2oc(=O)c3ccccc3c2c1	30% (inactive)
CCCCCSc1nc2ncnc(N)c2[nH]1	6% (inactive)
CC(C)Cn1cnc2c(SCc3cccc(F)c3)nc(N)nc21	54% (inactive)
